Bioassay records: PubChem, several laboratories
bovine MsrA act = bovine MsrA enzyme activators, primary screen, biochemical, absorbance, HTS; Methionine sulfoxide reductase A (Bos taurus); purified bovine MsrA, absorbance read-out; activation, % at 10.6 µM; 0.3% of 360,000 active; AID 602163, 2012; in the data active = activation above about 7.5%;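 note: 0% = vehicle and 100% = reference activator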
MsrA inhibitor = bovine MsrA enzyme inhibitors, primary screen, biochemical, absorbance, HTS; Methionine sulfoxide reductase A (Bos taurus); purified bovine MsrA, absorbance read-out; inhibition, % at 15.5 µM; 0.75% of 360,000 active; AID 651718, 2012; in the data active = inhibition above about 4.5%;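 note: 0% = vehicle wells with enzyme and 100% = reference inhibitor wells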
Mot1-301 SUMO = yeast Mot1-301 growth rescue at high temperature, primary screen, SUMOylation pathway inhibitor project, S. cerevisiae, ATP luminescence, 38.5C | S. cerevisiae Mot1-301 growth rescue; percent above DMSO median, 100 means doubled | growth rescue, % at 18.8 µM | 1% of 320,000 active | AID 2716, 2010;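 active = every valid replicate shows activation above 250% relative to neutral control wells; inactive = the rest, any valid replicate at or below 250%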;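 note: OY570 slx delta 5 strain wells were the positive control but not used for scaling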
PKA-R1A activ = activators of PKA-R1A holoenzyme, primary screen, biochemical, fluorescence polarization, Cy5-IP20, bovine R1A, mouse PKAc; PKA-R1A dissociation; scaled: DMSO 0%, 113 µM cGMP 100%; cAMP-dependent protein kinase type I-alpha regulatory subunit (Bos taurus) + …; activation, % at 11.4 µM; 0.083% of 340,000 active; AID 504707, 2011;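 active = percent activation above the mean of all tested compounds plus 3 SD, cut at about 19% in these data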;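 note: higher means more PKAc released from R1A so a rise in polarization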
PKA-R2B act = activators of PKA-R2B holoenzyme, primary screen, biochemical, fluorescence polarization, Cy5-IP20, human. activation, % at 11.4 µM. 0.079% of 340,000 active. AID 504700, 2011. PKA-R2B holoenzyme dissociation; R2B truncated from residue 108, S112A mutant; 0% DMSO only, 100% 113 µM cGMP;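 active = activation above a cutoff set at the mean over all compounds plus 3 SD, cut at about 18% in these data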;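 note: higher means more holoenzyme dissociation and a rise in polarization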
Target sequence (P31323 whole entry, looked up, other chains not shown, the tested form may be a part): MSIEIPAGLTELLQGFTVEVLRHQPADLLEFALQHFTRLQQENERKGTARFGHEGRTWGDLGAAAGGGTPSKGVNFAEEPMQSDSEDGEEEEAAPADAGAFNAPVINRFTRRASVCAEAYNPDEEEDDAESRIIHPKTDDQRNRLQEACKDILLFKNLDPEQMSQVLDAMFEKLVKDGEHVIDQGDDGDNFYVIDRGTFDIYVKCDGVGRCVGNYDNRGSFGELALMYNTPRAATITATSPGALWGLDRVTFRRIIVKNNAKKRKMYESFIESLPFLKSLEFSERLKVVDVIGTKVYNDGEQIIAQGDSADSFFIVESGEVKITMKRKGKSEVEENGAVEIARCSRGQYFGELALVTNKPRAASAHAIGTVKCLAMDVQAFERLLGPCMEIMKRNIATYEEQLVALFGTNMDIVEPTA
MsrA activ conf = bovine MsrA activators, retest, confirmation, biochemical, absorbance, HTS. 12% of 1,000 active. shares compounds with bovine MsrA act. activation, % at 10.6 µM. purified bovine MsrA, absorbance read-out; in the data active = activation above about 4%;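 note: enzyme coupled to thioredoxin and thioredoxin reductase with NADPH; 0% = vehicle wells and 100% = reference activator wells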
* marks the source's active call; other numbers are inactive results. An excerpt weighted towards active compounds, which were near 2% of everything screened.

`C[C@@H]1CN([C@@H](C)CO)C(=O)CCCn2cc(nn2)CO[C@H]1CN(C)C(=O)C1CCCCC1` gave MsrA inhibitor -1.
For CCOC(=O)c1sc(=S)n(-c2ccccc2)c1SC the results were bovine MsrA act 9.2*, MsrA inhibitor 3, Mot1-301 SUMO 414, PKA-R1A activ 0, PKA-R2B act 2 and MsrA activ conf -5.
`S=c1[nH]ccc2ccccc12` gave bovine MsrA act 9.8*, MsrA inhibitor 1, PKA-R1A activ -5, PKA-R2B act -3 and MsrA activ conf 2.
COc1cc(C(=O)Oc2cc(C)cc(C)c2)cc(OC)c1OC was read as bovine MsrA act 8.8*, MsrA inhibitor 0, Mot1-301 SUMO 7, PKA-R1A activ 9, PKA-R2B act 3 and MsrA activ conf -3.
COc1ccccc1CN1C(=O)C(Cc2ccccc2)ON=C1c1ncccc1C (stereo not given) was read as bovine MsrA act -2 and MsrA inhibitor 0.
`CCOc1ccc(N2CC(C(=O)NCCCN3CCOCC3)CC2=O)cc1` (stereo not given) gave bovine MsrA act 9.1*, MsrA inhibitor 0, Mot1-301 SUMO 6, PKA-R1A activ 3, PKA-R2B act -11 and MsrA activ conf -2.
Screening COC(=O)c1ccc(-c2cccc(CN3CCN(c4ncc(Cc5ccccc5)cn4)CC3)c2)cc1 returned MsrA inhibitor 2.
For COCc1cc(N2CCNC[C@@H]2C)ccc1N1CCN(Cc2ccccc2)[C@@H](C)C1 the results were MsrA inhibitor -1.
For CN(Cc1ccccc1)C(=O)c1csc([C@@H]2O[C@H](CO)[C@H](O)[C@H](O)[C@H]2O)n1 the results were bovine MsrA act 14*, MsrA inhibitor 0 and MsrA activ conf -1.
`O=C(N[C@H](Cc1ccccc1)C(=O)NCc1ccccn1)[C@H]1O[C@@H](n2ccc(=O)[nH]c2=O)[C@H](O)[C@@H]1O` gave MsrA inhibitor -1.
COc1ccc(S(=O)(=O)N2CCN(C(=S)NC3CCCCC3)CC2)cc1 was read as bovine MsrA act 8.0*, MsrA inhibitor 0, Mot1-301 SUMO -9, PKA-R1A activ 8, PKA-R2B act -3 and MsrA activ conf -3.
For CC(=O)c1c(OC(=O)c2ccc(C)cc2)c2ccccc2n1C the results were bovine MsrA act -7, MsrA inhibitor 0, Mot1-301 SUMO -15, PKA-R1A activ -11 and PKA-R2B act 0.
CC1CCN(C(=O)c2[nH]cnc2C(=O)N(C)CCO)CC1 was read as MsrA inhibitor 2.
COCCn1c2nc(=O)n(-c3ccccc3)c(=O)c-2nc2ccccc21 was read as bovine MsrA act 26*, MsrA inhibitor 1, PKA-R1A activ 4, PKA-R2B act -2 and MsrA activ conf 8.7*.
COc1cccc(CC(NC(C)=O)C(=O)NC2CCN(C(=O)C3CCCCC3)CC2)c1OC (stereo not given) was read as bovine MsrA act -4, MsrA inhibitor 0, PKA-R1A activ -1 and PKA-R2B act -2.
Screening CCN(CC)S(=O)(=O)c1ccc(N2CCCCC2)c(NC(=O)/C=C/c2ccc(OC)c(OC)c2)c1 returned bovine MsrA act 15*, MsrA inhibitor 2, Mot1-301 SUMO -14, PKA-R1A activ -2, PKA-R2B act -5 and MsrA activ conf 3.
`Cc1ccc(Nc2n[nH]c(=S)s2)c(C)c1` gave bovine MsrA act 10*, MsrA inhibitor 1, PKA-R1A activ -11, PKA-R2B act -10 and MsrA activ conf 1.
`C/C(=N\Nc1ccccc1)c1cc2ccccc2oc1=O` gave bovine MsrA act -11, MsrA inhibitor 3, Mot1-301 SUMO 154, PKA-R1A activ -10 and PKA-R2B act 0.
Cn1c(CO)cnc1SCC(=O)c1ccc(Br)cc1 was read as bovine MsrA act 13*, MsrA inhibitor 2, Mot1-301 SUMO -7, PKA-R1A activ 12, PKA-R2B act -2 and MsrA activ conf -3.
Screening Cc1cccc(NC(=O)/C(C#N)=C/c2ccc[nH]2)c1C returned bovine MsrA act -2, MsrA inhibitor 3, Mot1-301 SUMO -6, PKA-R1A activ 2 and PKA-R2B act -11.
CCOC(=O)CNC(=O)c1ccccc1Br was read as bovine MsrA act 21*, MsrA inhibitor 0, Mot1-301 SUMO 11, PKA-R1A activ 10, PKA-R2B act -8 and MsrA activ conf -1.
For COc1ccc(C(=O)NCc2cn3c(C)csc3n2)cc1OC the results were bovine MsrA act -4, MsrA inhibitor 0, Mot1-301 SUMO 1, PKA-R1A activ -8 and PKA-R2B act -13.
Screening Cc1no[n+]([O-])c1COc1cccc(/C=N/Nc2nncn2N)c1 returned bovine MsrA act 12*, MsrA inhibitor 1, Mot1-301 SUMO -13, PKA-R1A activ -3, PKA-R2B act 0 and MsrA activ conf -3.
`CC(C)(C)NC(=O)NCc1cccnc1` gave bovine MsrA act -6, MsrA inhibitor 0, Mot1-301 SUMO -17, PKA-R1A activ -11 and PKA-R2B act 2.
`C=CCN1C(=O)c2n[nH]c(COC)c2C1c1ccc(C)cc1` (stereo not given) gave MsrA inhibitor 1.
For COc1cccc(CNC(=O)[C@H]2CCCN2C(=O)C2CCCN2C(=O)c2ccc(OC)c(F)c2)c1 (stereo not given in full) the results were MsrA inhibitor 1.
CC(=O)Nc1cccc(OCCCNC(=O)c2ccc(F)cc2)c1 was read as bovine MsrA act 9.0*, MsrA inhibitor 1, Mot1-301 SUMO -25, PKA-R1A activ -11, PKA-R2B act -16 and MsrA activ conf 0.
Cc1cc(NC(=O)CCCC(=O)NCc2cccs2)no1 was read as bovine MsrA act 7.9*, MsrA inhibitor 0, Mot1-301 SUMO 3, PKA-R1A activ -10, PKA-R2B act -3 and MsrA activ conf -2.
CCCCN1C(C(=O)Nc2cc(C)on2)=C(O)c2ccccc2S1(=O)=O was read as bovine MsrA act -3, MsrA inhibitor 3, Mot1-301 SUMO -4, PKA-R1A activ 1 and PKA-R2B act -1.
For CC(C)C[C@H](NC(=O)c1ccccn1)C(=O)N1CCC[C@H]1C(=O)NCc1ccccc1 the results were MsrA inhibitor -1.
`O=C(C1CC(=O)N(c2ccc3c(c2)OCCO3)C1)N1CCN(c2ccccc2)CC1` (stereo not given) gave bovine MsrA act 9.4*, MsrA inhibitor 0, Mot1-301 SUMO -4, PKA-R1A activ 7, PKA-R2B act -6 and MsrA activ conf 0.
